IDE cell inh: cellular human IDE inhibition. P14735. HEK cells, FAbetaB cleavage, fluorescence polarization. inhibition, % at 5.59 µM. 320,000 compounds, 0.41% hits. AID 434962;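 active means percent inhibition above the average of all tested compounds plus 3 SD, set per screening campaign, cut at about 16% in these data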;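 further: IDE supplied by intact live HEK cells; FP after avidin binding of uncleaved biotin substrate so inhibition keeps polarization high; 0% = DMSO wells and 100% = 60 µM reference IDE inhibitor Ii1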
Target sequence (P14735 whole entry, looked up): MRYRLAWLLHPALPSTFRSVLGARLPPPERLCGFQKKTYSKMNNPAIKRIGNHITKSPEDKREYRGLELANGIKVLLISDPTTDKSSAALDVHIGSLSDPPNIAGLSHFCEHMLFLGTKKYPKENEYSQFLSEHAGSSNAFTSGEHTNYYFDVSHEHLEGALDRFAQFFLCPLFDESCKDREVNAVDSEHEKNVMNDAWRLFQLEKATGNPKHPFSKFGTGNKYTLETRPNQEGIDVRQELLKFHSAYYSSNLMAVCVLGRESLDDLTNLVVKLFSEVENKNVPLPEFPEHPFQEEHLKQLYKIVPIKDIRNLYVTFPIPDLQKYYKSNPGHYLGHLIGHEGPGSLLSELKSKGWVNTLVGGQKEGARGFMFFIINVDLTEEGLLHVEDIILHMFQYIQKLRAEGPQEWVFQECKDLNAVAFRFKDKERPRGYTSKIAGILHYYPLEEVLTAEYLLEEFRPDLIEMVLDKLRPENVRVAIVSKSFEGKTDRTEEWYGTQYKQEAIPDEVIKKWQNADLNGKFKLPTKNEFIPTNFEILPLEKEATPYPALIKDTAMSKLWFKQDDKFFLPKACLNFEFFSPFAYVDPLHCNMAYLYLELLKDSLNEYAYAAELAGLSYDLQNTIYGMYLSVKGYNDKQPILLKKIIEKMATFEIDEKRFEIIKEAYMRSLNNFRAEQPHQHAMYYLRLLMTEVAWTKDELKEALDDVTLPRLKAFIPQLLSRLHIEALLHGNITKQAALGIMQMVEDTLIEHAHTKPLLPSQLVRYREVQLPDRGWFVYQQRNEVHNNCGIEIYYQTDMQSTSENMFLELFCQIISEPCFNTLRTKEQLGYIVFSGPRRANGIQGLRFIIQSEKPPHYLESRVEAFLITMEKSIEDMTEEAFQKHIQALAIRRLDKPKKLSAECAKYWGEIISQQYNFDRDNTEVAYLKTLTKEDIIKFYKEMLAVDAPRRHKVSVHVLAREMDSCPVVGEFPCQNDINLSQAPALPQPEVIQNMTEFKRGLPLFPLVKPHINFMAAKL
SKKanGAS inh: SKKanGAS growth inhibition | inhibition, % at 7.5 µM | S. pyogenes SKKanGAS, kanamycin growth, BacTiter-Glo, 6 h | 300,000 compounds, 1.3% hits | AID 1662;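 active means mean replicate score, as percent of positive control median, at least 50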;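 further: strain carries kanamycin resistance gene driven by streptokinase promoter and grows in 40 µg/ml kanamycin; loss of luminescence reflects streptokinase promoter inhibition or plain growth inhibition; 0% = median of DMSO wells and 100% = positive control at its reference dose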
IDE cell activ: IDE (human) activation, cell-based; P14735; HEK cells, FAbeta-B cleavage, fluorescence polarization; 0% vehicle, 100% cell-free pure enzyme wells; activation, % at 5.96 µM; 340,000 compounds, 0.073% hits; AID 493087;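 active means activation above the mean of all tested compounds plus 3 SD, set per screening campaign, cut at about 17% in these data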
PP5 primary: inhibitors of human protein phosphatase 5 (PP5). purified PP5c, OMFP substrate fluorescence. P53041. inhibition, % at 6.7 µM. 320,000 compounds, 0.18% hits;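 active means inhibition above the campaign's mean inhibition across all tested compounds plus 3 SD, cut at about 9.5% in these data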;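 further: 0% = DMSO only and 100% = 100 µM cantharidin control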
PP1 inh: blocks human PP1-alpha phosphatase, a PP5 counter-screen; purified PP1alpha, OMFP fluorescence; inhibition, % at 6.7 µM; 320,000 compounds, 0.9% hits;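 active means inhibition above the mean inhibition of all tested compounds plus 3 SD, computed separately for each screening campaign, cut at about 15% in these data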
Exocytosis inh: lytic granule exocytosis inhibition; 360,000 compounds, 0.66% hits; AID 651702; TALL-104 LAMP-1 surface exposure, flow cytometry; cells stimulated with thapsigargin and PMA; inhibition, % at 10 µM;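 active means inhibition above about 55%, limit read from the data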
* = called active by the depositor; . = not tested or not shown. Hits are enriched below; roughly 2.8% of the tested compounds scored in any of these assays.

SMILES	IDE cell inh	SKKanGAS inh	IDE cell activ	PP5 primary	PP1 inh	Exocytosis inh
Brc1ccc(Nc2ncnc3[nH]ncc23)cc1	4.5	52.1*	.	5.6	-3.3	-9.3
O=C1S/C(=C/c2ccc(N3CCOCC3)o2)C(=O)N1Cc1ccc(F)cc1	8.8	-1.0	-41.5	-6.0	6.7	77.9*
CCCCC1=CC2=C(c3ccco3)C(=O)C(C)(OC(=O)c3ccc(OC)cc3)C(=O)C2=CN1Cc1ccc(OC)cc1 (stereo not given)	.	6.2	.	.	.	.
CC(C)C1O/C(=N/C(=O)Nc2ccc(Cl)c(Cl)c2)NC1=O (stereo not given)	5.3	78.5*	1.2	3.9	1.2	4.5
Cc1ccc(S(=O)(=O)N2[C@H](CC(=O)c3cccc4ccccc34)OC[C@@H]2C)cc1	.	.	.	.	.	3.5
CCSc1nnc(NC(=O)c2ccccn2)s1	-0.1	67.8*	4.9	-1.5	3.5	-1.8
O=c1[nH]c2ccc(Cl)cc2c(-c2ccccc2)c1N1CCN(c2ccccn2)CC1	-3.3	83.8*	6.6	-1.2	-1.9	0.5
CCCn1c(C(O)c2ccc(OC)cc2)nc2ccccc21 (stereo not given)	-7.0	.	-1.3	1.8	-1.4	-2.9
CCCCC1=CC2=C(c3ccco3)C(=O)C(C)(OC(=O)c3ccc(OC)cc3)C(=O)C2=CN1Cc1ccco1 (stereo not given)	1.4	5.8	-3.9	1.7	16.1*	-0.7
CCCCCCN1C[C@H](n2cc(-c3ccc(F)cc3)nn2)[C@@H](O)C[C@@H]1c1ccccc1	.	.	.	.	.	1.0
COc1ccc(NC(=O)[C@@H]2O[C@H](CO)[C@H](O)[C@H](O)[C@H]2O)cc1F	.	.	.	.	.	0.0
COc1cc(CN2C(=O)C(C)ON=C2c2cccs2)cc(OC)c1 (stereo not given)	.	.	.	.	.	1.7
C=CC[N+](C)(C)CCCNC(=O)/C=N/O	4.3	2.5	2.3	1.1	1.0	-2.0
Cc1nc(NC(=O)c2ccc(Cl)cc2)sc1-c1csc(Nc2cccc(F)c2)n1	4.3	73.4*	.	3.3	9.3	.
COc1ccccc1-c1c(C(F)(F)F)oc2cc(OC(=O)c3ccc([N+](=O)[O-])cc3)ccc2c1=O	17.1*	5.0	-12.9	1.6	-0.5	2.1
Cc1ccccc1-c1cnc(C(O)c2ccc(-c3ccccc3)cc2)[nH]1 (stereo not given)	.	.	.	.	.	2.7
C=CCn1c(COc2ccccc2)nnc1SC(C)C(=O)N/N=C/c1cc(Cl)ccc1O (stereo not given)	-6.1	104.6*	1.8	-1.0	1.0	-2.0
Cc1ccc(-c2nc(CS(=O)CC(=O)NCc3ccco3)c(C)o2)cc1 (stereo not given)	-0.7	-5.3	1.7	1.9	0.7	53.0
Cc1cc(C)c(/C=N/NC(=O)c2nnn(-c3nonc3N)c2CN2CCC(C)CC2)c(C)c1	-1.7	27.6	2.6	8.1	10.5	81.9*
CCCCC(=O)NC(c1ccccc1OC)c1ccc2cccnc2c1O (stereo not given)	8.4	-1.7	4.6	3.7	15.3*	2.2
O=[N+]([O-])c1ccccc1-c1ccc(C(=S)N2CCCCC2)o1	-3.5	9.4	-12.3	-1.2	-2.4	64.7*
CC(C)C[C@@H]1O[C@H](C(C)C)Cc2[nH][nH]c(=O)c21	.	.	.	.	.	-5.6
C[C@H](CO)N1C[C@H](C)[C@@H](CN(C)Cc2ccc(C(=O)O)cc2)Oc2c(NS(=O)(=O)c3cn(C)cn3)cccc2C1=O	4.0	.	-0.8	.	.	-4.5
COc1cccc2cc(C(=O)C3=C(O)C(=O)N(CCN4CCOCC4)C3c3cccc(Cl)c3)oc12 (stereo not given)	0.0	15.6	-1.9	-1.9	22.8*	0.5
COc1ccc(CSCCNC(=S)Nc2ccccc2)cc1Cl	5.1	62.7*	3.7	5.9	1.6	0.1
SMILES	IDE cell inh	SKKanGAS inh	IDE cell activ	PP5 primary	PP1 inh	Exocytosis inh
CC(C)(C)c1cc(C(F)(F)F)n2ncc(-c3ccccc3)c2n1	4.8	4.8	4.6	-0.1	-12.1	-3.9
Cc1nn(CC(=O)NC2C(=O)N3C(C(=O)O)=C(CSc4nnnn4C)CSC23)cc1Br (stereo not given)	-7.8	108.6*	-4.9	-2.6	1.0	-4.4
COc1cc(C(=O)NC(=S)NNC(=O)[C@H]2C[C@@H]2c2ccccc2)cc(OC)c1OC	-0.7	90.4*	5.8	0.0	-3.8	-3.2
COc1ccc(S(=O)(=O)N[C@@H](C)C(=O)OCC(=O)Nc2cc3oc4ccccc4c3cc2OC)cc1	-2.1	80.3*	-1.2	4.0	-0.3	0.5
CC(C)(C)c1cc(NCc2ccccn2)n2ncc(-c3ccc(Cl)cc3)c2n1	2.7	84.8*	-3.0	0.0	-2.8	14.3
O=C(Nc1nc2ccc(F)cc2s1)C1CCN(S(=O)(=O)c2cc([N+](=O)[O-])ccc2Cl)CC1	-0.4	18.8	-2.5	-0.2	3.8	6.2
Cc1ccc(/C=C/C(=O)NCCc2c[nH]c3ccccc23)o1	-1.5	0.0	5.0	0.4	-2.8	2.2
Cc1ccc(N2C(=O)C3CC(c4ccccc4)=C4C5C=CC(C6C(=O)N(c7ccc(C)cc7)C(=O)C56)C4C3C2=O)cc1 (stereo not given)	-1.3	65.4*	-0.4	-3.6	-0.2	10.0
O=C(Cc1cccs1)N=Nc1c(O)[nH]c2ccccc12	-7.3	-12.5	4.8	0.5	-0.8	-4.1
COc1ccc(CN2CCNC(=O)C2CC(=O)N(C)Cc2nonc2C)c(F)c1 (stereo not given)	-2.2	-1.3	-0.3	-1.1	-0.2	-2.3
COc1ccc(NC(=O)COC(=O)c2ccccc2SCC(=O)N2CCCC2)cc1	3.9	-5.9	0.9	0.0	-1.9	-2.6
CCCCOc1ncnc2c1[nH]c1ccc(C)cc12	37.6*	4.6	.	2.5	6.1	1.4
CCN(CC(=O)NCc1ccc(F)cc1)C(=O)C1CCN(S(=O)(=O)c2ccc(C(C)C)cc2)CC1	.	.	6.1	.	.	6.6
O=[N+]([O-])c1ccc(/C=N/NC(=S)Nc2ccc(Cl)cc2Cl)s1	0.6	76.7*	2.1	0.4	5.7	94.0*
Cc1nc(N(C)Cc2ccccc2)c2nnn(Cc3ccccc3)c2n1	-2.2	27.7	-3.3	-0.7	0.2	0.7
Oc1cccc2ccc(/C=C/c3ccccc3Br)nc12	5.9	103.0*	-2.5	3.0	16.3*	-9.4
O=S(=O)(c1ccc(F)cc1)c1nc(-c2ccccc2)oc1N1CCOCC1	-0.9	54.1*	4.0	3.7	2.8	-5.0
CNC[C@H]1OCc2ccccc2-c2ccccc2C(=O)N([C@H](C)CO)C[C@H]1C	.	.	.	.	.	-2.0
CCCOc1ccccc1-n1sc2c(c1=S)-c1cc(OC)cc3c1N(C(=O)C3=O)C2(C)C	0.0	-19.5	-0.9	1.5	17.2*	-1.9
COc1ccc(S(=O)(=O)N2CCCCC2)cc1NS(=O)(=O)c1ccccc1	2.4	.	3.2	.	.	3.6
O=C(CSc1nncn1-c1cccnc1)Nc1cccc(C(F)(F)F)c1	-2.6	-2.0	0.5	1.4	1.4	-17.9
O=C(CCCn1nnnc1CN1CCOCC1)N1CCN(c2ccccc2F)CC1	-1.8	0.5	-1.0	0.2	15.5*	-6.2
Cc1[nH]nc(-c2ccc(O)cc2O)c1Oc1ccccc1	5.5	-8.0	3.7	4.1	4.2	-4.0
COc1ccc(S[C@@H](CCN2CC[C@H](O)CCC2=O)c2ccccc2)cc1	8.8	.	-23.7	0.7	0.2	-9.2
Cc1nc2cc(-c3ccccc3)sc2c(=O)n1N	-1.3	63.0*	1.6	3.5	-1.0	1.7
CCOC(=O)c1sc(NC(=O)Nc2ccc(Cl)cc2)cc1C	7.4	81.0*	2.1	5.0	9.4	9.0

From PubChem BioAssay
